# “And” between values parts separate entries of the source, which are not always exact repeats. Equal entries are not always repeated. Records with an inconclusive call do not appear. A structure can be active in one record and inactive in another. The source made the active and inactive calls. Rule for the calls: active = hit-call score of the fitted dose curve at least 0.9, where 1 is the maximum; inconclusive = response in the unintended direction; inactive = score below 0.9.
# Test: ATG_XTT_Cytotoxicity: Cytotoxicity Assessment in the Attagene TRANS-FACTORIAL HepG2 Assay (AID 2283584);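 for AC50: XTT signal for cell number as viability in transfected HepG2 cells; cells exposed to compound for 24 h before reading; active means loss of viability signal versus DMSO baseline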
# How it was run: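 24 h chemical exposure of reporter-transfected HepG2; XTT signal loss vs DMSO indicates cytotoxicity.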
Compound,AC50,outcome
Clc1ccc2c(c1)C(N1CCNCC1)=Nc1ccccc1O2,41.8 µM (active),
CCc1c(C)cc(N)c(CC)c1N,,inactive
CCCCCCCCCCCCN,68.9 µM (active) and 58.2 µM (active),
OCc1cccnc1,,inactive
Cc1ccc(O)c(C(C)(C)C)c1,,inactive
CCn1c2ccccc2c2cc(N)ccc21,,inactive
CNCCCC12CCC(c3ccccc31)c1ccccc12,,inactive
BrC1CCC(Br)C(Br)CCC(Br)C(Br)CCC1Br (centres undefined),,inactive
CC1COc2ccccc2N1C(=O)C(Cl)Cl (centres undefined),,inactive
CC(c1cc2ccccc2s1)N(O)C(N)=O (centres undefined),,inactive
CCCC(C)C=O (centres undefined),,inactive

# Test: TOX21_p53_BLA_p2_viability: Viability Assessment in the Tox21 HCT-116 p53 Agonism Beta-lactamase Assay, Phase 2 (AID 2283591);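 note: compound exposure lasted 16 h at 37 °C; actives lower the ATP signal meaning cytotoxicity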
# How it was run: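 HCT116 p53-bla cells, 4000/well, dosed after 5 h plating (217-fold dilution of DMSO stocks) and incubated 16 h at 37C. Viability taken as cellular ATP by CellTiter-Glo luminescence after 30 min RT; signal loss marks cytotoxicity.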
Compound,AC50,outcome
O=C1OC2(c3cc(Br)c(O)c(Br)c3Oc3c2cc(Br)c(O)c3Br)c2c(Cl)c(Cl)c(Cl)c(Cl)c21,46.2 µM (active) and 19.8 µM (active),
O=C1c2ccccc2C(=O)N1SC1CCCCC1,61.2 µM (active),inactive
Cc1ccc(C(=O)c2cc(O)c(O)c([N+](=O)[O-])c2)cc1,53.8 µM (active),inactive
CC(CN1c2ccccc2Sc2ccccc21)N(C)C (centres undefined),38.9 µM (active),
O=C(Cl)c1cccc(C(=O)Cl)c1,,inactive
CCCCC/C=C/C=C/C=O,62.9 µM (active),inactive
c1ccc2c(c1)c1cccc3ccc4cccc2c4c31,,inactive
CCCCCCCCCCCCN,51.6 µM (active),inactive
Cc1ccc(O)c(C(C)(C)C)c1,44.8 µM (active),inactive
CCn1c2ccccc2c2cc(N)ccc21,,inactive
CNCCCC12CCC(c3ccccc31)c1ccccc12,64.5 µM (active),inactive
BrC1CCC(Br)C(Br)CCC(Br)C(Br)CCC1Br (centres undefined),18.1 µM (active) and 18.2 µM (active),

# — PubChem BioAssay (EPA / NIEHS)
